Out of some 48,000 compounds screened, about 13,000 (27%) showed an effect of 50% or more. The list shows a part of the results.
Each compound was assayed on Wolbachia pipientis (assay: Anti-Wolbachia Cell-Based Screen). Details: 5 µM.
Format: functional
Set-up: scale not given: in the data most compounds retested in dose-response had high values

First: CC(=O)N1CCC2(CC1)c1ncc(-c3cccnc3)n1CCN2C
Second: Cc1cnc(N2CCC3(CCCCN3C)C2)nc1.O=C(O)C(F)(F)F (configuration not stated)
The “Percent Effect” value of the first is higher: 84.46% for the first, -23.72% for the second.

First: CCC1CCCCN1CCc1ccncc1 (configuration not stated)
Second: CC1CN(CCc2ccncc2)CCO1 (configuration not stated)
The “Percent Effect” value of the first is lower: -22.38% for the first, 124.6% for the second.

First: c1ccc2c(c1)CCC21CN(CCc2ccncc2)CCO1 (configuration not stated)
Second: O=C(O)C(F)(F)F.O=C(O)C(F)(F)F.O=C1NCC[C@]12CN(Cc1ccncc1)C[C@H]2c1ccccc1
The “Percent Effect” value of the first is lower: -6.517% for the first, 4.919% for the second.

Compared with CC(C)=CCN1C(=O)[C@H]2CC[C@@H]1CN(Cc1cccnc1N)C2, Nc1ncccc1CN1C[C@@H]2CC[C@H](C1)N(CC1CC1)C2=O is lower in “Percent Effect” value: 18.56% for the first, 7.202% for the second.

Compared with COc1cccc(CC(C)NC(=O)NCc2ccn(C)c2)c1 (configuration not stated), Cc1ccccc1CNCC(O)c1ccc(OC(C)C)cc1 (configuration not stated) is higher in “Percent Effect” value: -0.6382% for the first, 14.53% for the second.

Compared with O=C(O)C(F)(F)F.O=C(O)C(F)(F)F.O=C1NCC[C@]12CN(Cc1cccnc1)C[C@H]2c1ccccc1, O=C(O)C(F)(F)F.O=C(O)C(F)(F)F.c1cncc(COC[C@@H]2CCC[C@]23CNCCO3)c1 is higher in “Percent Effect” value: -5.552% for the first, 101.8% for the second.

Going from Cl.Cl.c1cncc(COC[C@@H]2CCC[C@@]23CNCCO3)c1 to O=C(O)C(F)(F)F.c1cc(COC[C@H]2CCC[C@]23CNCCO3)ccn1, the “Percent Effect” value rises from 86.08% to 99.79%.

First: O=C(NCC1CC[C@@]2(CNCCOC2)O1)c1cccnc1 (some centres not stated)
Second: COC(=O)NCC1CCC2(CCNCC2)O1.Cl (configuration not stated)
The “Percent Effect” value of the first is higher: -3.368% for the first, -32.05% for the second.

First: CCN(Cc1cccnc1)CC1CCCO1 (configuration not stated)
Second: CN(C)C(=O)CN1CC[C@@H]2O[C@@H](COCc3cccnc3)CC[C@@H]21.O=C(O)C(F)(F)F.O=C(O)C(F)(F)F
The “Percent Effect” value of the first is higher: -10.66% for the first, -11.44% for the second.

First: COC[C@@H]1CCC[C@]12CN(Cc1cccc(C)n1)CCO2.O=C(O)C(F)(F)F.O=C(O)C(F)(F)F
Second: Cc1cccc(CN2CCN3C[C@H](Oc4cncnc4)C[C@H]3C2)n1.O=C(O)C(F)(F)F.O=C(O)C(F)(F)F
The “Percent Effect” value of the first is lower: 6.622% for the first, 126.4% for the second.

First: CC(C)(C)c1cc(=O)[nH]c(C2(N)CCCC2)n1
Second: CC(C)N1C(=O)C2(CCN(C)CC2)c2cc(F)ccc21.Cl
The “Percent Effect” value of the first is higher: 3.211% for the first, -32.23% for the second.

First: CC[C@H]1CN2CC[C@H]1C[C@@H]2CNC(=O)Nc1cccc(C(F)(F)F)c1
Second: O=S(=O)(NC[C@H]1C[C@@H]2CCN1C[C@@H]2CN1CCCCC1)c1ccccc1
The “Percent Effect” value of the first is higher: -2.454% for the first, -3.393% for the second.

Going from Cc1noc(CN2CC=C(c3cnn(C4CCS(=O)(=O)C4)c3)CC2)n1 (configuration not stated) to O=c1[nH]ccn1CCCN1CC=C(c2cnn(-c3ccccc3)c2)CC1, the “Percent Effect” value rises from -14.25% to 2.052%.

Going from CCOc1ccc(-c2cc(CCN)ccc2OC)cc1 to COc1ccc(F)cc1C(=O)C1CCCN(Cc2ccc(C)s2)C1 (configuration not stated), the “Percent Effect” value falls from 7.711% to -15.99%.

Going from Cl.O=C(N[C@H]1CN[C@H]2CCCO[C@H]21)c1cscn1 to CN1C[C@H](NC(=O)c2cscn2)[C@@H]2OCCC[C@@H]21.O=C(O)C(F)(F)F, the “Percent Effect” value rises from 6.195% to 111.9%.

Going from O=C(N[C@H]1CN(Cc2cccs2)[C@@H]2CCCO[C@H]12)c1cccnc1.O=C(O)C(F)(F)F.O=C(O)C(F)(F)F to Cc1cccc(CN2CCN3C[C@H](Oc4cccnc4)C[C@H]3C2)n1.O=C(O)C(F)(F)F.O=C(O)C(F)(F)F.O=C(O)C(F)(F)F, the “Percent Effect” value falls from -1.494% to -1.606%.

First: CNCC[C@H]1CC(C)(C)Oc2ccc(C)cc21
Second: CCc1cc(CN(C)C(=O)CN2CC(Cc3ccccc3)CC2=O)on1 (configuration not stated)
The “Percent Effect” value of the first is higher: 99.82% for the first, 4.825% for the second.

Compared with COCc1cn(C[C@H]2C[C@@H]3CCN2C[C@@H]3C(=O)N2CCOCC2)nn1, COCCN1CCN(S(=O)(=O)C2CC2)Cc2cccnc21 is higher in “Percent Effect” value: -6.421% for the first, 114% for the second.

Going from O=C(CN1CCN(C(=O)Cc2ccc3c(c2)OCCO3)CC1)NC1CC1 to NC(=O)CN1CCCN(C(=O)Cc2ccc3c(c2)OCO3)CC1, the “Percent Effect” value falls from 5.479% to -4.573%.

First: CN(C)CCN(C(=O)Cc1ccc2c(c1)OCCO2)C1CCN(C)CC1.O=C(O)CC(O)(CC(=O)O)C(=O)O
Second: CN(C)CCN(C)C(=O)Cc1ccc2c(c1)OCCO2.O=C(O)CC(O)(CC(=O)O)C(=O)O
The “Percent Effect” value of the first is higher: 109% for the first, 107.5% for the second.

First: Cc1[nH]c2c(C)cccc2c1CC(=O)N(C)CCN(C)C.O=C(O)CC(O)(CC(=O)O)C(=O)O
Second: CC(C)CN1CCC2(CC1)C(=O)Nc1ccc(C(=O)N(C)C)cc12.O=C(O)C(F)(F)F
The “Percent Effect” value of the first is higher: 103% for the first, -3.196% for the second.

Compared with CNC(=O)c1ccc2c(c1)C1(CCN(C(C)C)CC1)C(=O)N2.O=C(O)C(F)(F)F, CC(C)NC(=O)c1ccc2c(c1)C1(CCN(C(C)C)CC1)C(=O)N2.O=C(O)C(F)(F)F is higher in “Percent Effect” value: 95.47% for the first, 106.4% for the second.

First: CC(C)NC(=O)c1ccc2c(c1)C1(CCN(C)CC1)C(=O)N2.O=C(O)C(F)(F)F
Second: CC(C)CN1CCC2(CC1)C(=O)Nc1ccc(C(=O)NC(C)C)cc12.O=C(O)C(F)(F)F
The “Percent Effect” value of the first is higher: 109.7% for the first, 99.87% for the second.

Compared with CNC(=O)c1ccc2c(c1)C1(CCN(CC(C)C)CC1)C(=O)N2.O=C(O)C(F)(F)F, CNC(=O)[C@H]1C[C@@H]2CN(C(=O)c3ccc(C)nc3)C[C@@H]2N1C(C)C.O=C(O)C(F)(F)F.O=C(O)C(F)(F)F is higher in “Percent Effect” value: -7.062% for the first, 4.326% for the second.

Compared with CNC(=O)[C@H]1C[C@H]2OCC[C@H]2N(CC2CC2)C1.O=C(O)C(F)(F)F, COCCN1CCN(S(=O)(=O)C2CC2)Cc2ccc(C)nc21.O=C(O)C(F)(F)F is higher in “Percent Effect” value: -3.474% for the first, 0.9634% for the second.

Compared with O=C(NCC1CC1)C1CCC2(CCNCC2)C1 (configuration not stated), Cc1cc(CC(=O)N2CCN(C)[C@@H]3CS(=O)(=O)C[C@@H]32)ccc1F is lower in “Percent Effect” value: -14.8% for the first, -18.64% for the second.

Compared with CCS(=O)(=O)c1nnc([C@@H](N)Cc2ccccc2)o1, CC(=O)c1cc(CC(=O)N2CCN(CCOc3ccccc3)CC2)cs1 is lower in “Percent Effect” value: 144% for the first, -5.45% for the second.

First: CCCS(=O)(=O)N1CCN(CCOC)c2nc(C)ccc2C1.O=C(O)C(F)(F)F
Second: CCS(=O)(=O)N1CCN(CCOC)c2ncccc2C1
The “Percent Effect” value of the first is lower: 12.9% for the first, 117.1% for the second.

First: COCCN1CCN(S(C)(=O)=O)Cc2cccnc21
Second: c1ccc(CN2CCN3C[C@H](Oc4cccnc4)C[C@H]3C2)nc1
The “Percent Effect” value of the first is higher: 94.34% for the first, -1.108% for the second.

Compared with O=C(O)C(F)(F)F.O=C(O)C(F)(F)F.c1ccc(CN2CCN3C[C@H](Oc4cncnc4)C[C@H]3C2)nc1, Cn1ccnc1CN1CCN2C[C@H](Oc3cncnc3)C[C@H]2C1.O=C(O)C(F)(F)F.O=C(O)C(F)(F)F is lower in “Percent Effect” value: 117.2% for the first, -0.7067% for the second.

Compared with Fc1cccc(O[C@@H]2C[C@H]3CN(Cc4ccccn4)CCN3C2)c1.O=C(O)C(F)(F)F.O=C(O)C(F)(F)F, Cc1nc(CN2CCN3C[C@H](Oc4cncnc4)C[C@H]3C2)cs1.O=C(O)C(F)(F)F.O=C(O)C(F)(F)F is higher in “Percent Effect” value: -1.961% for the first, 123.6% for the second.

— ChEMBL document CHEMBL3988442, “University of Dundee, Small-Polar-MMV Screening Library” (2021)
